Structures are written as SMILES. The panel holds about 83,000 compounds, 20% with a hit somewhere; the sample as a whole holds those more often.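 Method: cells in 96-well plates; compound added at one concentration; 48 h incubation; percent growth measured; values under 10 scored active.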 Activity calls are given as the source filed them.

This experiment deals with HL-60(TB) leukemia. Nature of the experiment: NCI-60 one-dose screen, 48 h (100 = growth as untreated, 0 = no growth, -100 = all killed). The settings on record: 10 µM unless noted.
In the case of `Nc1ncnc2c1ncn2C1OC(COP(=O)(O)O)C(O)C1O` (stereo not given), the growth is 102% (inactive).

As for `CCOCC(=O)C(C#N)c1ccc(Cl)c(Cl)c1` (stereo not given), the growth is 102% (inactive).

Take `COc1ccc2c(c1)C(=O)c1c-2c(OCCCN(C)C)nc2cc(Br)ccc12`: the growth was 98.4% (inactive).

On to `CC(=O)Oc1cc(OC(C)=O)c2ccccc2c1OC(C)=O`, for which the growth was 23.3% (inactive).

Consider `COc1cc(CNC(=O)CCCC/C=C/C(C)C)ccc1OCc1cn(-c2ccc(C(F)(F)F)cc2)nn1`, for which the growth was 85.3% (inactive).

For `N#Cc1ccc(-c2ccc(-c3cccs3)o2)cc1F`, the growth was 89.3% (inactive).

Turning to `CCCCCCC/C=C/[C@H]1O[C@]2(O)C(=O)C=C3C[C@@H](O[C@@H]4O[C@H](CO)[C@@H](O)C(O)[C@@H]4O)C[C@@H]3[C@H]2C=C1C` (stereo not given in full), the growth is -46.4% (active).

`COc1ccc(/C(C)=C(\c2ccc(Cl)cc2)c2ccc(OCCCN(C)C)cc2)cc1`: the growth is 67.1% (inactive).

Regarding `Fc1ccc(-c2ccnc3nc(-c4ccncc4)nn23)cc1`, the growth is 96.5% (inactive).

On to `Cc1ccc(/C=C/c2c(C(=O)/C=C/c3ccc(Cl)cc3)c(C)nc3ccccc23)cc1`, for which the growth is -8.89% (active).

With `O=c1n(Cc2ccc3ccccc3c2)ccn1Cc1ccc2ccccc2c1`, the growth is 103% (inactive).

`Cc1nn(-c2nc3ccccc3[nH]2)c2c1C(c1ccc(O)cc1)CC(=O)N2` (stereo not given): the growth is 82.1% (inactive).

For `COc1ccc(NC(=O)c2sc3nc(C)c(C(=O)c4ccccc4)cc3c2N)cc1`, the growth was 78.8% (inactive).

As to `O=[N+]([O-])c1c(O)c(Cl)cc(Cl)c1Cl`, the growth was 92.1% (inactive).

`O=S(=O)(Nc1ccc(-n2cnc3cc(-c4ccc(O)cc4)ccc32)cc1)c1ccccc1`: the growth was 79% (inactive).

In the case of `CC(=O)N1N=C(c2ccc(Nc3nc(NCCO)nc(NCCO)n3)cc2)CC1c1ccc(Cl)cc1` (stereo not given), the growth is 117% (inactive).

With `COc1ccc(-c2c(-c3ccccc3)noc2N)cc1OC`, the growth is 95.2% (inactive).

With `Clc1ccc2c(c1)nnn1c3ncccc3c(Br)c21`, the growth is 113% (inactive).

`C=C1C(=O)O[C@H]2[C@H]1CC/C(Cn1cc(-c3ccc(OC)cc3)nn1)=C\CC[C@@]1(C)O[C@@H]21`: the growth is -35.2% (active).

With `CCOC(=O)C1=C(c2ccccc2)N=C2N(c3ccccc3)N=C(C(C)=O)N2C1c1ccc(F)cc1` (stereo not given), the growth is 89.8% (inactive).

Turning to `Nc1nc(N)c2c(n1)NC(c1ccccc1)C1CCc3ccccc3C1=N2` (stereo not given), the growth was -11.2% (active).

Turning to `CN(Cc1cnc2nc(N)nc(N)c2n1)c1ccc(C(=O)NC(CCC(=O)O)C(=O)O)cc1Br` (stereo not given), the growth is 45.2% (inactive).

On to `Cc1ccc(S(=O)(=O)N2CCC(C(=O)Nc3ccc(F)cc3F)CC2)cc1`, for which the growth was 88.2% (inactive).

Consider `c1ccc2nc(N/N=C3\CCCCC3C3CCCCC3)ccc2c1` (stereo not given), for which the growth is -19.7% (active).

As to `CCCC(OC(C)=O)c1ccc2c(c1)OCO2` (stereo not given), the growth was 98.7% (inactive).

On to `CO[C@H](C(=O)[C@@H](O)[C@@H](C)O)[C@@H]1Cc2cc3cc(O[C@H]4C[C@@H](O[C@H]5C[C@@H](O)[C@H](O)C(C)O5)[C@H](O)C(C)O4)c(C)c(O)c3c(O)c2C(=O)[C@H]1O[C@H]1C[C@@H](O[C@H]2C[C@@H](O[C@H]3C[C@@H](OC)[C@H](O)C(C)O3)[C@@H](O)C(C)O2)C(O)(O)C(C)O1` (stereo not given in full), for which the growth is 26.8% (inactive).

As for `CN1CCN(CC(=O)Nc2ccc3ncnc(Nc4ccc(Oc5cccc(C(F)(F)F)c5)c(Cl)c4)c3c2)CC1`, the growth is -35.7% (active).

With `CCOC(=O)Nc1ccc2c(c1)C(=O)N(CC)c1ccccc1O2`, the growth is -17% (active).

On to `COc1ccc(/C=C2\CN(Cc3cn(CCNc4ccnc5cc(Cl)ccc45)nn3)C/C(=C\c3ccc(OC)c(OC)c3)C2=O)cc1OC`, for which the growth was -11.3% (active).

As to `COc1cc(/C=N/Nc2ccccc2F)cc(OC)c1OC`, the growth was 90.1% (inactive).

As for `CC(=O)[C@@H]1CC[C@]2(COS(=O)(=O)c3ccc(C)cc3)CC[C@]3(C)[C@H](CC[C@@H]4[C@@]5(C)CCCNC(C)(C)[C@@H]5CC[C@]43C)[C@@H]12`, the growth is 28.1% (inactive).

Turning to `COCc1nc2ccccc2[nH]1`, the growth is 96.5% (inactive).

With `CC(C)(C)c1ccc(C(=O)Nc2sc3cc(O)ccc3c2C(N)=O)cc1`, the growth is 43.3% (inactive).

With `CCN(CC)CCOC(=O)c1ccc(NC(=O)Nc2cccc(Cl)c2)cc1`, the growth is 103% (inactive).

Take `CC1(c2ccccc2)NC(=O)N(NC(=O)CSc2nc(-c3cccs3)nc3ccccc23)C1=O` (stereo not given): the growth was 91.6% (inactive).

As for `CCNCC(=O)Nc1ccc(C(=O)OCC)cc1`, the growth was 88.6% (inactive).

For `COc1ccc(C2CC(c3ccc4ccccc4c3)=NN2/C=C2\SC(=S)N(NC(=O)Cc3ccccc3Nc3c(Cl)cccc3Cl)C2=O)cc1` (stereo not given), the growth was -27.4% (active).

Take `COc1cc(C(=O)/C=C/c2cc(-c3cc(OC)c(OC)c(OC)c3)n[nH]2)cc(OC)c1OC`: the growth is 0.291% (active).

With `COc1ccc(-c2c3c(N)c4c(nc3nc3c2c(C)nn3-c2ccccc2)CCCC4)cc1`, the growth is 87.2% (inactive).

`O=C1/C(=C/c2ccccc2O)N=C2SCCCN12`: the growth is 108% (inactive).

For the origin of these results see PubChem BioAssay (NCI).
